# Experimental data from PubChem BioAssay (NCI).
# Compounds without any hit were thinned out: in the full panel of roughly 83,000, 20% have a hit.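 Note: values are percent growth. 100 is the growth of untreated cells, values between 100 and 0 indicate rising inhibition; between -100 and 0 indicates cell death.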 Values without a mark were called inactive. Calls of active or inactive are those of the source. The calls were made as follows: active = growth percent below 10; inactive = the rest.
# Tested on: HL-60(TB) leukemia
# Experiment: NCI-60 one-dose screen, 48 h (100 = growth as untreated, 0 = no growth, -100 = all killed)
# Conditions: 10 µM unless noted
row,SMILES,growth
1,COc1ccc(-c2conc2-n2nc(-c3ccccc3)nc2-c2ccccc2)cc1,99.3%
2,COc1cc(/C=C/C(=O)c2ccc(O)c(CN3CCN(c4cc5c(cc4F)c(=O)c(C(=O)O)cn5C4CC4)CC3)c2)cc(OC)c1OC,7.35% (active)
3,CCCCCCCC[Si](OCC)(OCC)OCC,94.3%
4,CC1=CC[C@@H]2C(C)(C)[C@@H](O)CC[C@@]2(C)[C@@H]1COc1ccc2ccc(=O)oc2c1,76.7%
5,N#CC1=C(N)Oc2c(sc3c(Br)cccc23)C1c1ccc(F)cc1 (centres undefined),-25.6% (active)
6,Cc1nc2ccccc2c(/C=C/c2ccc(Cl)cc2)c1C(=O)/C=C/c1ccc(F)cc1,-7.94% (active)
7,Cc1nc(N)sc1Sc1nc2ccc(Cl)cc2c(=O)n1-c1ccc(Oc2ccccc2)cc1,59.4%
8,COc1ccc(C(=O)n2nc(CC(=O)NCc3ccccc3)nc2N)cc1,91.9%
9,CCn1cnc(C[C@H](NC(=O)[C@@H](NC(=O)Nc2cc(C(F)(F)F)cc(C(F)(F)F)c2)C(C)(C)C)C(=O)OC)c1,-71.5% [100 µM] (active)
10,O=C1c2cccc3cccc(c23)C(=O)N1N1C(=O)c2cccc3c(N4CCOCC4)ccc(c23)C1=O,125%
11,COC1=CC(=O)c2nc(Cl)ccc2C1=O,-30.1% (active)
12,COc1ccc(-c2nc3sc(-c4ccccc4)c(-c4ccccc4)n3c2/C=C/C(=O)c2ccccn2)cc1,50.5%
13,C1=C(N2CCCC2)CCC1,56.7%
14,CC(C)(C)N1CCC1CN (centres undefined),125%
